According to PMC5540273 (PLoS ONE, 2017):

tested on: FGFR2; settings: concentration: 1 μM, replicates: in singlicate; n = 1
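Also: KINOMEscan kinase panel screen.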

Row | SMILES | %Inh
1 | N#Cc1c(N2CCOCC2)sc(-c2ccn[nH]2)c1-c1ccc(Cl)cc1 | 12%
2 | Cn1cc(-c2ccc3c(c2)CCN3C(=O)Cc2ccccc2Cl)c2c(N)ncnc21 [GSK2608885] | 82%
3 | COc1cc(Nc2nccc(N3CCC(NC(=O)c4cccc(NC(C)=O)c4)C3)n2)cc(OC)c1OC (centres unmarked) [GSK1379754] | 21%
4 | COc1ccc(S(=O)(=O)NC2CCN(c3cc(C)nc(Nc4cccc(C#N)c4)n3)CC2)cc1.O=C(O)C(F)(F)F [GSK1653539] | 0%
5 | COc1cc2c(cc1OCCN1CCN(C)CC1)ncc1c3ccc(C#N)cc3[nH]c21 | 7%
6 | O=C(Nc1n[nH]c2cc(-c3cccc(F)c3)ccc12)C1CC1 [SB-735464] | 0%
7 | Cc1cccc(-c2nc(Nc3ccc4ncsc4c3)c3ccccc3n2)n1 [GW867588] | 0%
8 | Nc1nccc(-c2c(-c3ccc(F)cc3)ncn2C2CCN(CC(F)(F)F)CC2)n1 [SB-236560] | 0%
9 | COc1ccc(Nc2nccc(N3CCC(NC(=O)Nc4cccc(C(C)=O)c4)C3)n2)cc1 (centres unmarked) [GSK1379731] | 0%

tested on: FGFR3; settings: concentration: 1 μM, replicates: in singlicate; n = 1

Row | SMILES | %Inh
10 | O=C(NCCNc1ccnc(Nc2ccc(F)cc2)n1)c1cc2ccccc2s1 [GSK1379874] | 6%
11 | Cc1nnc(-c2ccc3occ(-c4ccc(C(C)O)cc4)c3c2)o1 (centres unmarked) | 22%
12 | NS(=O)(=O)CCc1cccc(Nc2nccc(-c3c(-c4cccc(NC(=O)c5c(F)cccc5F)c4)nn4ccccc34)n2)c1 [GSK336735] | 36%
13 | NS(=O)(=O)c1cccc(-c2ccc3nccc(-c4cccc(S(N)(=O)=O)c4)c3c2)c1 [GW867253] | 0%
14 | Cc1nnc(-c2ccc(C)c(-c3ccc(C(=O)Nc4ccc(NS(C)(=O)=O)cc4)cc3)c2)o1 [GW702865] | 11%
15 | Cl.Nc1ncnc2occ(-c3ccc(NC(=O)Nc4cc(C(F)(F)F)ccc4F)cc3)c12 [SB-707548] | 63%
16 | O=C(NCCCN1CCOCC1)c1cccc(Nc2nccc(Nc3ccc(Oc4ccccc4)cc3)n2)c1 [GW663929] | 30%
17 | O=C(c1ccc(-c2cc(-c3c[nH]nc3-c3ccccn3)ccn2)cc1)N1CCOCC1 [GW812171] | 0%
18 | CN1c2ccc(NCc3ccc(F)cc3)cc2-c2c(cnn2C)S1(=O)=O | 0%
19 | Cc1nnc(-c2ccc3ncc(-c4ccc(S(C)=O)cc4)n3c2)o1 (centres unmarked) | 0%
20 | COc1cc2ncn(-c3cc(OCc4sccc4Cl)c(C(N)=O)s3)c2cc1OC [GSK448459] | 13%
21 | [2H]C([2H])(c1cccc(C(F)(F)F)c1C)n1ccn2c(=O)nc(N3CCOCC3)cc12 [GSK2336394] | 14%
22 | Cl.Oc1cccc(Nc2ccnc3cc(-c4ccncc4)ccc23)c1 [GW494601] | 12%
23 | CCc1nc(-c2cccc(C)c2)c(-c2ccnc(NCc3ccccc3)c2)s1 | 0%
24 | CN(C(=O)c1ccc(-c2cc(-c3c[nH]nc3-c3ccccn3)ccn2)cc1)C1CCOCC1 [GW810083] | 0%
25 | O=C(NOCC1CC1)c1ccc(F)c(F)c1Nc1ccc(I)cc1Cl | 0%
26 | N#Cc1ccc(-c2cc(-c3c[nH]nc3-c3ccccn3)ccn2)cc1 [GW693028] | 0%
27 | CN1c2ccc(CNc3ccc(F)cc3)cc2-c2c(cnn2C)S1(=O)=O | 0%

Row | SMILES | %Inh
28 | O=c1cc(N2CCOCC2)nc2n(Cc3cccc(C(F)(F)F)c3)ccn12 [GSK2297543] | 19%
29 | O=C(NCCNc1ccnc(Nc2ccc(F)cc2)n1)Nc1ccccc1F [GSK1379880] | 0%
30 | COc1cc2c(cc1OC[C@@H](O)CO)ncc1c3ccc(C#N)cc3[nH]c21 | 0%
31 | CCCCCc1nc2c(N)ncnc2n1CCCCC [SKF-97255] | 0%
32 | O=C(Nc1cccc(-c2nn3ncccc3c2-c2ccnc(Nc3cccc(C(F)(F)F)c3)n2)c1)c1c(F)cccc1F [GSK299495] | 0%
33 | O=c1cc(N2CCOCC2)nc2n(Cc3cccc4ccccc34)ccn12 [GSK2333389] | 7%
34 | Cc1c(Cn2c(C)nn3c(=O)cc(N4CCOC(C)C4)nc23)cccc1C(F)(F)F (centres unmarked) [GSK2344444] | 4%
35 | O=C1NC(=O)C(N2CCc3ccccc32)=C1c1cccc(Cl)c1 [SB-408010] | 0%
36 | N#Cc1c(N2CCOCC2)sc(-c2ccn[nH]2)c1-c1ccc(Cl)cc1 | 0%
37 | Cn1cc(-c2ccc3c(c2)CCN3C(=O)Cc2ccccc2Cl)c2c(N)ncnc21 [GSK2608885] | 43%
38 | COc1cc(Nc2nccc(N3CCC(NC(=O)c4cccc(NC(C)=O)c4)C3)n2)cc(OC)c1OC (centres unmarked) [GSK1379754] | 25%
39 | COc1ccc(S(=O)(=O)NC2CCN(c3cc(C)nc(Nc4cccc(C#N)c4)n3)CC2)cc1.O=C(O)C(F)(F)F [GSK1653539] | 21%
40 | COc1cc2c(cc1OCCN1CCN(C)CC1)ncc1c3ccc(C#N)cc3[nH]c21 | 0%
41 | O=C(Nc1n[nH]c2cc(-c3cccc(F)c3)ccc12)C1CC1 [SB-735464] | 0%
42 | Cc1cccc(-c2nc(Nc3ccc4ncsc4c3)c3ccccc3n2)n1 [GW867588] | 0%
43 | Nc1nccc(-c2c(-c3ccc(F)cc3)ncn2C2CCN(CC(F)(F)F)CC2)n1 [SB-236560] | 0%
44 | COc1ccc(Nc2nccc(N3CCC(NC(=O)Nc4cccc(C(C)=O)c4)C3)n2)cc1 (centres unmarked) [GSK1379731] | 2%
